The text below walks through data of PubChem BioAssay AID651744 (Broad Institute, 2012).

Out of some 5,600 compounds screened, about 3,100 (55%) were called active. Inconclusive results (about 3%) are left out. The set was probably picked from earlier hits. These entries were drawn from the full list. A number with no mark means an inactive call.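 How the source made its calls: active means mean loss of cell viability signal at or above a set limit, and enough replicates individually reaching it; inconclusive means meets only the mean limit or only the replicate share; inactive means meets neither condition.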

Usually inhibition stands for the drop in the measured response relative to a control, in per cent.

A short description of this test: viability loss of mouse 3T3 cells – cell-based, cherry-pick, single point, set 2, cytotoxicity control, confirmation (AID 651744).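 Further: 0% = median of neutral control wells and 100% = median of positive control wells.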 As to conditions: NIH/3T3 viability, CellTiter-Glo ATP luminescence, 90 h; at 24.9 µM; active compounds read high. In general terms: In ATP-based viability assays light output follows the ATP content of the culture.
In the case of `C[C@H](CO)N1C[C@H](C)[C@H](CN(C)S(=O)(=O)c2ccccc2)Oc2ncc(-c3cccc(C(F)(F)F)c3)cc2C1=O`, the inhibition is 41.1% (active).
In the case of `O=C(C[C@H]1CC[C@@H]2[C@H](COC[C@H](O)CN2Cc2ccc(Oc3ccccc3)cc2)O1)N1CCN(c2ccccc2)CC1`, the inhibition was 104% (active).
As to `CN(C)CC#Cc1ccc([C@H]2[C@H]3CN(S(=O)(=O)c4ccccc4F)CCCCN3[C@H]2CO)cc1`, the inhibition was 18.4%.
With `OC[C@@H]1Nc2ccc(-c3cccc(F)c3)cc2[C@H]2[C@@H]1CCN2Cc1ccncc1`, the inhibition was 43.3% (active).
To `CCCC#Cc1ccc2c(c1)O[C@@H](CN(C)C(=O)c1ccccc1F)[C@H](C)CN([C@H](C)CO)S2(=O)=O` belongs 24.6%; to `CC(=O)N1[C@H](CNC(=O)C2CC2)[C@@H](c2ccc(-c3cccc(F)c3)cc2)[C@@H]1CO`, 13%.
In the case of `N#C[C@@H]1[C@H](c2ccc(C#Cc3cccc(F)c3)cc2)[C@@H](CO)N1C(=O)C1CCCC1` it was 105% (active); in that of `Cc1ccc(S(=O)(=O)Nc2ccc3c(c2)C(=O)N([C@@H](C)CO)C[C@@H](C)[C@H](CN(C)C(=O)Nc2cccc4ccccc24)OCCCC[C@H](C)O3)cc1`, 14.8%.
`COc1ccc(C#Cc2ccc([C@@H]3[C@@H](CO)N4CCCCN(C(=O)c5ccncc5)C[C@@H]34)cc2)cc1`: the inhibition was 97.5% (active).
In the case of `N#C[C@@H]1[C@@H](c2ccccc2)[C@@H](CO)N1C(=O)Cc1ccccc1` it was 17%; in that of `C[C@@H]1CN([C@H](C)CO)C(=O)c2cc(-c3cncnc3)cnc2O[C@H]1CN(C)C(=O)Nc1ccc2c(c1)OCO2`, 2.69%; in that of `CCCNC(=O)N1[C@@H]2c3cccc(=O)n3C[C@H]1[C@H](CO)[C@H]2C(=O)NCC(F)(F)F`, -10.7%.
Turning to `C[C@H](CO)N1C[C@H](C)[C@@H](CN(C)C(=O)Nc2cc(F)ccc2F)Oc2cc(C#CC3CC3)ccc2S1(=O)=O`, the inhibition is 55.6% (active).
For `C[C@@H]1CCCCO[C@@H](CN(C)CC2CC2)[C@H](C)CN([C@H](C)CO)C(=O)c2cc(NC(=O)C3CCCCC3)ccc2O1`, the inhibition is -28.9%.
For `CN(C)C(=O)c1ccc(-c2ccc3c(c2)[C@H]2[C@H](CCN2C(=O)c2ccc4c(c2)OCO4)[C@H](CO)N3)cc1`, the inhibition was -8.51%.
For the molecule `Cc1ccccc1S(=O)(=O)N1CC[C@H]2[C@H](CO)Nc3ccc(-c4cccc(F)c4)cc3[C@H]21`, the inhibition is 105% (active).
To `Cc1ccc(S(=O)(=O)N(C)C[C@H]2OCCCC[C@H](C)Oc3ccc(NC(=O)Cc4ccccc4)cc3C(=O)N([C@@H](C)CO)C[C@@H]2C)cc1` belongs -4.04%; to `CN1c2ccc(-c3ccccc3)cc2[C@H]2[C@H](CCN2C(=O)Cc2ccccn2)[C@H]1CO`, 9.27%; to `O=C(C1CC1)N1CCCCN2[C@H](CO)[C@H](c3ccc(-c4cccc(F)c4)cc3)[C@H]2C1`, 56.9% (active).
Regarding `C[C@@H]1CN([C@H](C)CO)C(=O)c2cc(NC(=O)Nc3ccc(F)cc3)ccc2O[C@@H](C)CCCCO[C@H]1CN(C)Cc1ccc(Cl)c(Cl)c1`, the inhibition is 81.1% (active).
In the case of `COc1ccc(S(=O)(=O)N(C)C[C@H]2Oc3c(NC(=O)Nc4cccc5ccccc45)cccc3C(=O)N([C@@H](C)CO)C[C@H]2C)cc1`, the inhibition is 26.1%.
Turning to `CCC(=O)N1CC[C@@H]2[C@@H](CO)N(C)c3ccc(-c4ccc(F)cc4)cc3[C@@H]21`, the inhibition is 12.2%.
For `C[C@@H]1CN([C@H](C)CO)S(=O)(=O)c2ccc(-c3cccc(C#N)c3)cc2O[C@@H]1CN(C)C(=O)Nc1ccccc1F`, the inhibition is 77.8% (active).
Regarding `CC(=O)NC[C@@H]1[C@@H](c2ccc(-c3ccccc3F)cc2)[C@@H](CO)N1C(=O)C1CC1`, the inhibition is -15.5%.
For the molecule `O=C(CN1CCOCC1)N1CCCCN2[C@@H](CO)[C@H](c3ccc(/C=C/c4ccccc4)cc3)[C@@H]2C1`, the inhibition is 92.5% (active).
Take `O=C(Nc1ccc(-c2ccccc2)cc1)[C@H]1[C@H](CO)[C@H]2Cn3c(cccc3=O)[C@H]2N1CC1CC1`: the inhibition is 59.4% (active).
In the case of `COc1ccc(S(=O)(=O)N2CCCCN3[C@H](CO)[C@@H](c4ccc(C#CC(C)C)cc4)[C@H]3C2)cc1` it was 105% (active); in that of `Cc1ccc(S(=O)(=O)N(C)C[C@@H]2OCCCC[C@@H](C)Oc3ccc(NS(=O)(=O)c4ccc(F)cc4)cc3C(=O)N([C@H](C)CO)C[C@H]2C)cc1`, -22.2%; in that of `C[C@H](CO)N1C[C@H](C)[C@H](CN(C)C(=O)Nc2ccc3c(c2)OCO3)Oc2ncc(C#Cc3cccc(F)c3)cc2C1=O`, 103% (active).
As for `CNC[C@H]1OCCCC[C@H](C)Oc2ccc(NC(=O)Nc3c(C)noc3C)cc2C(=O)N([C@H](C)CO)C[C@H]1C`, the inhibition was 11.5%.
As for `C[C@@H]1CN([C@H](C)CO)S(=O)(=O)c2ccc(C#Cc3ccncc3)cc2O[C@@H]1CN(C)S(=O)(=O)c1ccc(F)cc1`, the inhibition was 27.4% (active).
Consider `C[C@H](CO)N1C[C@H](C)[C@H](CN(C)C(=O)Nc2cccc3ccccc23)Oc2ncc(C#Cc3ccccc3)cc2C1=O`, for which the inhibition is 105% (active).
For the molecule `C[C@H](CO)N1C[C@H](C)[C@H](CN(C)Cc2cccnc2)Oc2cc(C#CC3CCCC3)ccc2S1(=O)=O`, the inhibition is 104% (active).
On to `Cc1noc(C)c1S(=O)(=O)Nc1ccc2c(c1)C(=O)N([C@@H](C)CO)C[C@@H](C)[C@H](CN(C)S(=O)(=O)c1ccc(Cl)cc1)OCCCC[C@H](C)O2`, for which the inhibition is -2.59%.
Turning to `C[C@@H]1CCCCO[C@@H](CN(C)Cc2ccc(C(F)(F)F)cc2)[C@@H](C)CN([C@H](C)CO)C(=O)c2cc(NC(=O)Nc3ccccc3)ccc2O1`, the inhibition is -8.84%.
Take `Cc1ccccc1-c1ccc([C@@H]2[C@H](CO)N3CCCCN(S(=O)(=O)c4ccc(F)cc4)C[C@@H]23)cc1`: the inhibition was 102% (active).
For `C[C@H]1CN([C@@H](C)CO)S(=O)(=O)c2ccc(C#CC3CCCC3)cc2O[C@@H]1CN(C)C(=O)c1cccc(F)c1`, the inhibition is 105% (active).
With `C[C@H]1CN([C@@H](C)CO)C(=O)Cc2cc(NC(=O)Cc3cn(C)c4ccccc34)ccc2O[C@@H]1CN(C)Cc1ccccc1`, the inhibition was 18.1%.
Consider `C[C@H]1CCCCO[C@@H](CN(C)C(=O)NC2CCCCC2)[C@@H](C)CN([C@@H](C)CO)C(=O)c2cc(NS(=O)(=O)c3ccc(Cl)cc3)ccc2O1`, for which the inhibition was 15.4%.
As to `Cc1ccccc1-c1ccc([C@H]2[C@H]3CN(S(=O)(=O)c4ccc(F)cc4)CCCCN3[C@H]2CO)cc1`, the inhibition is 103% (active).
As for `C[C@H](CO)N1C[C@H](C)[C@H](CN(C)Cc2ccc(C(F)(F)F)cc2)Oc2ccc(NS(=O)(=O)c3ccc(Cl)cc3)cc2C1=O`, the inhibition was 101% (active).
Take `C[C@H](CO)N1C[C@H](C)[C@H](CN(C)S(=O)(=O)c2ccc(F)cc2)OCCCC[C@H](C)Oc2ccc(NS(=O)(=O)c3ccc(Cl)cc3)cc2C1=O`: the inhibition was 18.4%.
In the case of `CC(C)NC(=O)N(C)C[C@H]1OCc2cn(nn2)CCCC(=O)N([C@@H](C)CO)C[C@H]1C`, the inhibition was -9.15%.
As for `C[C@H](CO)N1C[C@H](C)[C@@H](CN(C)S(=O)(=O)c2ccc(F)cc2)Oc2cc(C3=CCCC3)ccc2S1(=O)=O`, the inhibition is 45.4% (active).
`CCC(=O)N1CCCCN2[C@H](C1)[C@@H](c1ccc(/C=C/c3ccccc3)cc1)[C@@H]2CO`: the inhibition is 103% (active).
Regarding `Cc1ccc(S(=O)(=O)N(C)C[C@@H]2Oc3ncc(-c4cc5ccccc5o4)cc3C(=O)N([C@H](C)CO)C[C@@H]2C)cc1`, the inhibition was 14.8%.
Consider `C[C@@H]1CN([C@@H](C)CO)C(=O)c2cc(NC(=O)Nc3ccc4c(c3)OCO4)ccc2O[C@@H]1CN(C)Cc1ccc(Oc2ccccc2)cc1`, for which the inhibition was 103% (active).
On to `C[C@@H]1CCCCO[C@H](CN(C)Cc2ccc(Cl)c(Cl)c2)[C@H](C)CN([C@@H](C)CO)C(=O)c2cc(NC(=O)C3CCCCC3)ccc2O1`, for which the inhibition is 50.7% (active).
Turning to `CC(C)(C)[S@@](=O)N1Cc2cc(C(=O)NCc3ccc4c(c3)OCO4)nc(-c3cccc(-c4ccccc4)c3)c2[C@H]1CCO`, the inhibition is 49% (active).
As for `C[C@@H]1CCCCO[C@H](CN(C)C(=O)CCC(F)(F)F)[C@H](C)CN([C@H](C)CO)C(=O)c2cc(NS(C)(=O)=O)ccc2O1`, the inhibition is 4.09%.
In the case of `CC(C)C#Cc1ccc2c(c1)O[C@H](CN(C)Cc1ccccc1)[C@H](C)CN([C@@H](C)CO)S2(=O)=O` it was 106% (active).
To `CN1c2ccc(-c3ccccc3)cc2[C@@H]2[C@@H](CCN2C(=O)c2ccncc2)[C@@H]1CO` belongs 18.7%; to `C[C@@H]1CN([C@@H](C)CO)S(=O)(=O)c2ccc(C#Cc3ccc(F)cc3)cc2O[C@H]1CN(C)C(=O)c1ccccn1`, 92.1% (active).
Consider `CN(C)C(=O)c1ccc(-c2ccc([C@H]3[C@@H](CO)N4CCCCN(CC5CC5)C[C@H]34)cc2)cc1`, for which the inhibition was -3.83%.
Turning to `CO[C@H](CN(C)S(=O)(=O)c1ccc(Cl)cc1)[C@@H](C)CN(Cc1ccccc1Cl)[C@H](C)CO`, the inhibition was 74% (active).
Regarding `Cc1ccc(-c2ccc3c(c2)O[C@H](CN(C)C)[C@@H](C)CN([C@H](C)CO)S3(=O)=O)cc1`, the inhibition is 25.3% (active).
In the case of `C[C@H](CO)N1C[C@H](C)[C@@H](CN(C)Cc2ccc(C(=O)Nc3ccccc3N)cc2)Oc2c(NC(=O)c3ccc(-c4nccs4)cc3)cccc2C1=O` it was 42% (active); in that of `C[C@@H]1CCCCO[C@@H](CN(C)S(=O)(=O)c2ccc(Cl)cc2)[C@H](C)CN([C@@H](C)CO)C(=O)c2cc(NC(=O)Cc3ccccc3)ccc2O1`, 12.4%.
To `C[C@@H]1CN([C@@H](C)CO)C(=O)CCCn2cc(nn2)CO[C@@H]1CN(C)S(=O)(=O)c1ccccc1F` belongs -3.5%; to `COCC(=O)N(C)C[C@@H]1Oc2ncc(C#Cc3ccccc3OC)cc2C(=O)N([C@@H](C)CO)C[C@H]1C`, 34.8% (active); to `C[C@@H](O)C#Cc1ccc([C@@H]2[C@H](CO)N3CCCCN(S(=O)(=O)c4ccccc4)C[C@@H]23)cc1`, 3.32%.
`C/C=C/c1ccc([C@H]2[C@H]3CN(S(=O)(=O)c4ccccc4)CCCCN3[C@H]2CO)cc1`: the inhibition is 87.7% (active).
To `Cc1cccc(-c2ccc([C@@H]3[C@H](CO)N4CCCCN(C(=O)c5ccc6c(c5)OCO6)C[C@@H]34)cc2)c1` belongs 105% (active).
Turning to `C[C@H]1CN([C@@H](C)CO)C(=O)Cc2cc(NC(=O)Cc3cn(C)c4ccccc34)ccc2O[C@@H]1CN(C)Cc1ccc(C(F)(F)F)cc1`, the inhibition was 69.9% (active).
As for `C[C@H]1CN([C@@H](C)CO)C(=O)c2cc(C#CC3CCCCC3)cnc2O[C@H]1CN(C)S(=O)(=O)c1ccccc1`, the inhibition was 62.7% (active).
Regarding `COc1ccc(S(=O)(=O)N(C)C[C@H]2OCCCC[C@H](C)Oc3ccc(NS(=O)(=O)c4ccc(F)cc4)cc3C(=O)N([C@@H](C)CO)C[C@@H]2C)cc1`, the inhibition was -33.1%.
